Experimental findings from the supplement of paper PMC11417369 are described below.

The full ranking holds about 25,000 sequences; the median of “ln(normalized median fluorescence intensity)” is about 7.1, and the highest 2% start at about 10. The sample holds the highest values, similar sequences and a random draw of the others, so the mix is not that of the screen.

The test system of this assay is PfSIP2 AP2 domain 1 (GST-tagged). The experiment in a line: gcPBM binding intensity (ln(normalized median fluorescence intensity)); higher = stronger DNA binding. In short, it runs like this:
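For binding intensity, the highest Masliner-normalised natural-log median intensity across replicate spots of either probe orientation was taken. Protein bound to the array was stained with Alexa488 anti-GST antibody and scanned at 488 nm. The protein, GST-tagged P. falciparum DNA-binding domains from E. coli at about 25 μg on average, had been applied for 1 h to an Agilent 4 × 180k array of primer-extended double-stranded 36-bp intergenic genomic probes and negative controls.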
Turning to “ATTCTATAGAAACACACACACATGCATGCACCTATA [CACACA_site107]”, the “gcPBM binding intensity (ln)” value is 11.7.
“AAATATAAAGTGCACACACACAAAAAAAGAAAAAAA [CACACA_site6452]”: the “gcPBM binding intensity (ln)” value is 11.2.
The value for “GTGTGAAACATAAACACACACAAAAAGAAAAAATAG [CACACA_site1227]” was 6.91; that for “ATTTTCTTTTCCATAGTGCAATATAATTATCCATCA [GTGCAC_site9547]” was 8.36.
On to “ATAAATAAATGGTGTTGTACTCTATTATATATATAT [XGTACX_site7835]”, for which the “gcPBM binding intensity (ln)” value amounted to 8.66.
On to “TTTGTTTGGTTTTGGTGTACTTTTTTTTTTTTTTCT [XGTACX_site2050]”, for which the “gcPBM binding intensity (ln)” value worked out at 7.16.
The result for TATTATTATTTTATGGTGCAAAAAAAAAAAAAAAAA reads 10.6; that for “AACTATTTTATTATATGTACTTACGAATTTATAAAA [XGTACX_site5262]”, 7.04; that for “ATCAAAAAAAAAAAAAGTACACAAAATTTTTTATTA [XGTACX_site7986]”, 6.88.
Turning to “GAAGTTAGTGTTGACTGTACATATATATGTATATAT [XGTACX_site7243]”, the “gcPBM binding intensity (ln)” value worked out at 7.21.
The result for “TATATTATAGGTTGTGTACACATATTATATAGTACT [CACACA_site4583]” reads 7.16.
The value for “ATTTATTTATTTAGCTGTACATTTATACAGAACGAT [XGTACX_site3336]” was 7; that for “ATTTTTTTTTTTTTTATTCCCCTTTCGAAAAAAACC [CACACA_negctrl_site1139]” was 7.18.
Take “GTATATAATATTAGTGCACACACAAAAATGTACTAA [CACACA_site8112]”: the “gcPBM binding intensity (ln)” value amounted to 10.9.
The result for “AAAACAATAATATACTGTACATATATATAATAACAT [XGTACX_site6188]” reads 7.13; that for “ATGCACTCATTGTGCACACGCATATTACGAAAAGAA [CACACA_site2638]”, 10.2.
The value for “AAAGAATTTGCATATACACACAAAAAAATAAATACA [CACACA_site4373]” was 7.03.
The value for ACCATATAAAGTTAGGTGCATTTGTATGTATCTTAC was 9.18; that for “TATTAAATATATATTACATGCAAAAAAAAAAAACAA [TGCATGCA_site705]” was 7.13; that for TATATATAAATATATGTGCACTTTTTATATTTATAT was 10.6.
Consider “TCTTACGGATTCATTGTGCACATATATATATATATA [GTGCAC_site9896]”, for which the “gcPBM binding intensity (ln)” value worked out at 9.46.
The result for AATAAATACTAAATGGTGCAAAATTTTTTAACACTG reads 10.7.
Regarding ATTATTTATATTATGGTGCATAATTTTGGGTTTCTT, the “gcPBM binding intensity (ln)” value amounted to 10.2.
The result for “ATAAATTCTATGTATACACACATATATAATATATAT [CACACA_site2689]” reads 7.26.
The value for AAAAACAAACTGTGCATGCACCAAAAAAAAAAAAAA was 10.4; that for “AATTTTTTTTTTTTTTTTTTTTATATATGTGTGTGT [XGTACX_negctrl_site129]” was 7.29; that for “ATATGAAAGGTGTACACACGCACACCCAAAAAAATA [CACACA_site2911]” was 7.93.
The result for “TCATTTTAATTAAAAGTGCAAAAAATAATATAACTA [GTGCAC_site9968]” reads 8.31; that for “AATTTCTTTTTCGATATACACACTGTATGTGTCTAA [CACACA_site3975]”, 6.94; that for “ATATCATCTTCTCTATCATTTTTTTTTTTTTTTTTT [CACACA_negctrl_site1220]”, 7.69.
With “ATAATTCCATAAAATAGACACACGAATGTATAATAT [CACACA_site477]”, the “gcPBM binding intensity (ln)” value is 7.
The result for “TTTTTATTTATATGATACTTATATATATATATATAT [CACACA_negctrl_site462]” reads 9.5; that for “ATTAGTTTACACATATGTACATATATTACAACAAAA [XGTACX_site275]”, 7.34; that for “ATATATAATTAATTTTGTACACATAAAAAAAAAAAT [XGTACX_site6647]”, 7.25.
The value for “AAATACATAACTTAAAATTTGTTCATATCTATACAT [TGCATGCA_negctrl_site249]” was 6.94; that for “GTAAGAAAGAAAGGAAGTACGTAAGAAAGTAAGAAC [XGTACX_site1239]” was 7.27; that for “AATATTTTAAGGCACACACACAAAAAAAAAAAAAAA [CACACA_site2890]” was 7.22.
The value for “ATAAATAATAAAAAATGTACACATATAAATATAAAG [XGTACX_site727]” was 7.11; that for “TATTTGTTTGAATTTTTTTTTTTTTTTTTTTATGTG [CACACA_negctrl_site966]” was 6.78.
As to ATATATATTATGTGTGTGCACTTTTGTTATTATTAT, the “gcPBM binding intensity (ln)” value stood at 10.4.
Turning to “TACATATTTTGTATATATTATTTATTTTATTAGTTT [XGTACX_negctrl_site85]”, the “gcPBM binding intensity (ln)” value came to 6.74.
The value for “TTTAAAAAATGTTATATTATATAATTAAAAAAAAAA [CACACA_negctrl_site1509]” was 6.63; that for “ATATTATATATATACACACACACATGCATGCACATA [CACACA_site7917]” was 8.98.
The value for “AATGTGTACGCACGCACACACAAAAAAATATATATA [CACACA_site2913]” was 7.24; that for “AATCCTTCATATGTAGTGCATATTAACAAAATAAAA [GTGCAC_site9500]” was 8.78.
